# Measurements published in PubChem BioAssay (NCI).
# The panel holds about 83,000 compounds, 20% with a hit somewhere; the sample as a whole holds those more often.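 Method: cells in 96-well plates; compound added at one concentration; 48 h incubation; percent growth measured; values under 10 scored active.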 Values without a mark were called inactive. The source made the active and inactive calls.
# What was measured:
# Experiment in all cases: NCI-60 one-dose screen, 48 h (100 = growth as untreated, 0 = no growth, -100 = all killed)
# [1] = tested on: SR leukemia; details: 10 µM unless noted
# [2] = tested on: RPMI-8226 leukemia; details: 10 µM unless noted
# [3] = tested on: OVCAR-8 ovarian; details: 10 µM unless noted
# [4] = tested on: OVCAR-5 ovarian; details: 10 µM unless noted
# [5] = tested on: OVCAR-4 ovarian; details: 10 µM unless noted
# [6] = tested on: SK-OV-3 ovarian; details: 10 µM unless noted
# [7] = tested on: IGROV1 ovarian; details: 10 µM unless noted
# [8] = tested on: OVCAR-3 ovarian; details: 10 µM unless noted
# [9] = tested on: NCI/ADR-RES ovarian; details: 10 µM unless noted
# [10] = tested on: T-47D breast; details: 10 µM unless noted
# [11] = tested on: BT-549 breast; details: 10 µM unless noted
# [12] = tested on: MDA-MB-435 melanoma; details: 10 µM unless noted
# [13] = tested on: SW-620 colon; details: 10 µM unless noted
# [14] = tested on: MCF7 breast; details: 10 µM unless noted
# [15] = tested on: HCT-116 colon; details: 10 µM unless noted
# [16] = tested on: HCC-2998 colon; details: 10 µM
# [17] = tested on: KM12 colon; details: 10 µM unless noted
SMILES,growth [1],growth [2],growth [3],growth [4],growth [5],growth [6],growth [7],growth [8],growth [9],growth [10],growth [11],growth [12],growth [13],growth [14],growth [15],growth [16],growth [17]
CC[C@H](Nc1ncnc2nc[nH]c12)c1nc2cccc(F)c2c(=O)n1-c1ccccc1,72.8%,78.9%,60.6%,61.8%,95.7%,-4.44% (active),8.8% (active),48.7%,83%,-4.25% (active),40.2%,82.6%,78.3%,54.4%,65.5%,85.9%,84.6%
Cc1[nH]n(C(N)=S)c(=O)c1N=Nc1ccc(S(=O)(=O)Nc2ccncn2)cc1,111%,47.2%,106%,111%,95.1%,100%,67.3%,99%,104%,109%,143%,136%,102%,88.1%,112%,105%,99.5%
CN(C)C/C=C/C(=O)Nc1cc2c(Nc3ccc(F)c(Cl)c3)ncnc2cc1O[C@H]1CCOC1,-15.8% (active),-20.3% (active),-2.55% (active),17%,20.1%,-15.1% (active),-27.1% (active),-14% (active),5.68% (active),-6.55% (active),-1.8% (active),2.71% (active),-22.6% (active),3.59% (active),-59.8% (active),-71% (active),-0.867% (active)
CN1CCN(c2ccc(OC(F)(F)F)c(Nc3ncc4c(n3)-c3c(c(C(N)=O)nn3CCO)CC4)c2)CC1,4.81% (active),32.7%,9.62% (active),19.9%,71.5%,-3.27% (active),25.1%,41%,12.9%,43.9%,27.8%,-50.5% (active),9.76% (active),22.1%,9.89% (active),17%,9.34% (active)
Nc1cc(C(F)(F)F)c(-c2cc(N3CCOCC3)nc(N3CCOCC3)n2)cn1,-6.66% (active),-6.64% (active),-24.2% (active),-17.3% (active),-11.9% (active),-54.8% (active),-44.6% (active),-9.69% (active),-20.2% (active),-42.9% (active),-2.66% (active),-62.3% (active),0.981% (active),-7.62% (active),-25.4% (active),-52.9% (active),-1.19% (active)
Cc1cc2c(F)c(Oc3ncnn4cc(OC[C@@H](C)OC(=O)[C@H](C)N)c(C)c34)ccc2[nH]1,18.5%,47.1%,61.7%,25.8%,65.5%,73.9%,20.8%,81.1%,90.5%,70.5%,80.8%,28.6%,20.3%,39.6%,19.3%,37.5%,35.1%
COc1ccc(-c2ccc3ncc4c(c3c2)n(-c2ccc(N3CCNCC3)c(C(F)(F)F)c2)c(=O)n4C)cn1,-34.6% (active),-46.3% (active),-62.9% (active),-80.6% (active),-76.9% (active),-83.9% (active),-79.4% (active),-91.1% (active),-70% (active),-66.9% (active),-63.6% (active),-88.3% (active),-78.4% (active),-63% (active),-69.8% (active),-93.2% (active),-95.8% (active)
Cc1c(Cn2c(C)nc3c(C(=O)O)cc(N4CCOCC4)cc32)cccc1C(F)(F)F,75.7%,104%,92.1%,101%,96.2%,96%,114%,87.2%,62.1%,69.2%,70.9%,106%,102%,92.6%,92.1%,103%,103%
O=c1sn(-c2cccc3ccccc23)c(=O)n1Cc1ccccc1,38.7%,76.8%,94.4%,112%,107%,83%,98.2%,99.4%,107%,91.5%,110%,104%,110%,103%,88.1%,110%,104%
COc1cc2c(Oc3ccc(NC(=O)C4(C(=O)Nc5ccc(F)cc5)CC4)cc3F)ccnc2cc1OCCCN1CCOCC1,-16.7% (active),10.3%,26.8%,11.7%,32.1%,-13.8% (active),-34.7% (active),46.5%,9.62% (active),0.289% (active),17.8%,-75.1% (active),-31.4% (active),-22.2% (active),-61.2% (active),7.76% (active),0.619% (active)
C[C@@]1(C(=O)Nc2ccc(F)nc2)CCCN1c1nc(Nc2cc(C3CC3)[nH]n2)c2cccn2n1,-0.827% (active),62.1%,38.6%,14.7%,0.224% (active),18.7%,1.38% (active),57.4%,32%,7.7% (active),27.3%,38.1%,16.4%,17.9%,7.82% (active),42.2%,-23.6% (active)
COc1cc2c(cc1O)c(=O)n(CCN(C)C)c1c3cc4c(cc3ncc21)OCO4,4.06% (active),-30.3% (active),-9.58% (active),-1.62% (active),-1.86% (active),3.14% (active),0.0353% (active),-39.9% (active),-12.6% (active),4.79% (active),-15.5% (active),-59.7% (active),1.96% (active),2.14% (active),2.63% (active),-38.6% (active),-11.6% (active)
NC1=Nc2cc(OCCCN3Cc4ccccc4C3)c(OCC3CC3)cc2C12CCCC2,-5.81% (active),33.8%,72%,83.5%,61.3%,70.1%,71.7%,75.7%,79%,2.41% (active),68.6%,38.1%,76.3%,47.5%,32.9%,1.52% (active),69.6%
Cc1cc(-c2cc(OC(=O)c3ccccc3)ccc2Cl)cc2nnc(Nc3ccc(OCCN4CCCC4)cc3)nc12,0.433% (active),74.4%,68.6%,81%,-40.5% (active),52.6%,69.4%,86.3%,110%,91.8%,110%,-70.6% (active),105%,3.92% (active),55.5%,109%,90.5%
c1cc(OCCN2CCCCC2)cc(-c2n[nH]c3ccc(-c4ncn[nH]4)cc23)c1,7.19% (active),58.4%,72.2%,56.5%,62.7%,31.8%,30.9%,69%,89.7%,68.3%,70.3%,42.1%,35.6%,57.9%,28.7%,66.7%,39.6%
N#CCNC(=O)c1ccc(-c2ccnc(Nc3ccc(N4CCOCC4)cc3)n2)cc1,6.43% (active),27.3%,24.1%,29%,65.8%,28.7%,10.7%,31.9%,62.7%,63.5%,10.8%,42.5%,24%,15.6%,-4.58% (active),30.8%,16.9%
